Assay [1] deals with T1, Ephrin type-B receptor 2 (Homo sapiens) (UniProt P29323).
T1 sequence (whole entry): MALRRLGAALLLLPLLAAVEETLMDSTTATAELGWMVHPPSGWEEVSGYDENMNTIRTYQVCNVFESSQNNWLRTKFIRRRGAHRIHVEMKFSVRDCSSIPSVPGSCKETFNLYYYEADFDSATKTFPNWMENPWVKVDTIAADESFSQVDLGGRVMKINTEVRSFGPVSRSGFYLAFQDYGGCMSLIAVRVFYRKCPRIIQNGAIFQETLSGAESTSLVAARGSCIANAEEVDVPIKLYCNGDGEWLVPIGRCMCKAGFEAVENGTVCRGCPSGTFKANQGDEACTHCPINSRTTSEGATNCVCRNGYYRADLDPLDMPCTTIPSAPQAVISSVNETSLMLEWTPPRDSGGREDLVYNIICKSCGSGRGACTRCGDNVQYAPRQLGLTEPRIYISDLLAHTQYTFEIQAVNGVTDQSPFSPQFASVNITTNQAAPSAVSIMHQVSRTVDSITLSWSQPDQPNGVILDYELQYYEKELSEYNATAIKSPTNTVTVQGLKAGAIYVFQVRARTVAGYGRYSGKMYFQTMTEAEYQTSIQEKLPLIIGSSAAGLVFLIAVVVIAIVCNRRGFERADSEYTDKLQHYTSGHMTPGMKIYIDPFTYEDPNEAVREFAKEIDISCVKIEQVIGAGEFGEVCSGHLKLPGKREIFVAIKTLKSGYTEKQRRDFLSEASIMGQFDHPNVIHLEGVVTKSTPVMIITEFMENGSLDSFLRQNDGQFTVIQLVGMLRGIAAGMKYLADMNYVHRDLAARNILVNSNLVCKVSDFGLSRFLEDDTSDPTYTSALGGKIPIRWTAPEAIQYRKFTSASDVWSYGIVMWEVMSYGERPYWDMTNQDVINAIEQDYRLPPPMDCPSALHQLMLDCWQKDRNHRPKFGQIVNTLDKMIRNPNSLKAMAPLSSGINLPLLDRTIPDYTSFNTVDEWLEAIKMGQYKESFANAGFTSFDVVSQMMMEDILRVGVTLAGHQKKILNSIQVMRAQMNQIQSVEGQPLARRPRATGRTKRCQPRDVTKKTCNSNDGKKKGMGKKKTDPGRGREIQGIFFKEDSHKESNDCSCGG
Conditions: at 1 µM.

Assay [2] deals with T2, Ephrin type-B receptor 3 (Homo sapiens) (UniProt P54753).
T2 sequence (whole entry): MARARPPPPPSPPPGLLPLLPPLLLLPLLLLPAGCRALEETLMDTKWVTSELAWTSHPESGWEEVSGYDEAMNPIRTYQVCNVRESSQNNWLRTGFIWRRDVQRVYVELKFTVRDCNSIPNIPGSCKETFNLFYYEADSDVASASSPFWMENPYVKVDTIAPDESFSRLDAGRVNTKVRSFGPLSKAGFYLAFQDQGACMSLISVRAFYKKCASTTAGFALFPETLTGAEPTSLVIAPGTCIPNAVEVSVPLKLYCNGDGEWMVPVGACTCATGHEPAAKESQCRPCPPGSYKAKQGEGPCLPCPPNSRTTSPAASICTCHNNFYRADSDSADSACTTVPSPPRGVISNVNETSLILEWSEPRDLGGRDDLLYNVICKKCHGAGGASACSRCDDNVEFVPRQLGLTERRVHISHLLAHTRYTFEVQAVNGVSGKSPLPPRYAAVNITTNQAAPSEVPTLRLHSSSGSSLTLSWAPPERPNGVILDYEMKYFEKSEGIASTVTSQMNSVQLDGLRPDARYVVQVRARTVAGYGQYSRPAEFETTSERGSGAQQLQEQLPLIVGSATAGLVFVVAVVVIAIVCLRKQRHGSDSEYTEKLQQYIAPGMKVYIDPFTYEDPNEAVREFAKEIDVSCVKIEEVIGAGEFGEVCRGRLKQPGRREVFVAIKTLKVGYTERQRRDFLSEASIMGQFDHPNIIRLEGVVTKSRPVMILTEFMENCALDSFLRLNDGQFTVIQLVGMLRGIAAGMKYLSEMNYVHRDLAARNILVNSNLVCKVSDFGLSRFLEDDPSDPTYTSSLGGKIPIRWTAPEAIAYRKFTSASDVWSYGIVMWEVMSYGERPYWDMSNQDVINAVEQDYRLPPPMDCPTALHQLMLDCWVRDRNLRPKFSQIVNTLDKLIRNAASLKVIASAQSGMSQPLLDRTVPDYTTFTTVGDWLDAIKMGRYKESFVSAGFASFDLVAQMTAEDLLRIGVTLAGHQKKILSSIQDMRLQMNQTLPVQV
Conditions: at 0.1 µM.

In assay [3] the target is T2, Ephrin type-B receptor 3 (Homo sapiens). To be noted: at 1 µM.
Assay [4] addresses T3, Ephrin type-B receptor 4 (Homo sapiens) (UniProt P54760).
T3 sequence (whole entry): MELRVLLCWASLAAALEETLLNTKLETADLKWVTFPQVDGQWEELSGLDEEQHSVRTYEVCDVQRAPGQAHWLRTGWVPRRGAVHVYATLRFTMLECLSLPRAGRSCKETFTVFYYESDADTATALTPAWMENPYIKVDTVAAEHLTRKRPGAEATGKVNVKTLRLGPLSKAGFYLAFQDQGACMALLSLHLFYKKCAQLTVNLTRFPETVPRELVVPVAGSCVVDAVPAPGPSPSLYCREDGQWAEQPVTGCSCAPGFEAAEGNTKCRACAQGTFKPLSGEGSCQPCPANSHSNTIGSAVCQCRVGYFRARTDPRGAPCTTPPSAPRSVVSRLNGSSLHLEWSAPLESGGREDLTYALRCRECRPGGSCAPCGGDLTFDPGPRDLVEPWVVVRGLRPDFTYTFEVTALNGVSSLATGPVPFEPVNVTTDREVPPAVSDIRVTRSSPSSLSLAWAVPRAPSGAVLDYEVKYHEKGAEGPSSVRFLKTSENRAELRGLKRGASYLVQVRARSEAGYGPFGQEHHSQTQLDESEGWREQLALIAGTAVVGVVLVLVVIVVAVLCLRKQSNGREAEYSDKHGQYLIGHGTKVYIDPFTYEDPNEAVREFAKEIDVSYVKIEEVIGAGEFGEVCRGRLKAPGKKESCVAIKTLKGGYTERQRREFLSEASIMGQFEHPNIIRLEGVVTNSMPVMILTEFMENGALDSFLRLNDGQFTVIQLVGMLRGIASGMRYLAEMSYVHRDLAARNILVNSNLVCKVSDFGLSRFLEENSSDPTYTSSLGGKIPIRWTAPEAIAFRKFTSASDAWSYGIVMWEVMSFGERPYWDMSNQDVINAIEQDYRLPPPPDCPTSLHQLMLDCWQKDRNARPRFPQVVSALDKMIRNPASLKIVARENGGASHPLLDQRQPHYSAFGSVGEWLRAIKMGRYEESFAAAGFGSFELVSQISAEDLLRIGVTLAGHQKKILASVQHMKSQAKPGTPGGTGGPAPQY
To be noted: at 0.1 µM.

Assay [5] addresses T3, Ephrin type-B receptor 4 (Homo sapiens). To be noted: at 1 µM.
Assay [6] has as its target Receptor tyrosine-protein kinase erbB-2 (Homo sapiens) (UniProt P04626). Conditions: at 0.1 µM.
Assay [7] shares this target. Conditions: at 1 µM.
Assay [8] has as its target Receptor tyrosine-protein kinase erbB-4 (Homo sapiens) (UniProt Q15303). To be noted: at 0.1 µM.
For assay [9] the target is unchanged. To be noted: at 1 µM.
The target in assay [10] is Tyrosine-protein kinase Fer (Homo sapiens) (UniProt P16591). To be noted: at 0.1 µM.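 Note: reported figures are averaged percent inhibition of FER.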

“And” between values parts separate entries of the source, which are not always exact repeats. Equal entries are not always repeated.

Chain of Tyrosine-protein kinase Fer (Homo sapiens) (P16591 whole entry, looked up): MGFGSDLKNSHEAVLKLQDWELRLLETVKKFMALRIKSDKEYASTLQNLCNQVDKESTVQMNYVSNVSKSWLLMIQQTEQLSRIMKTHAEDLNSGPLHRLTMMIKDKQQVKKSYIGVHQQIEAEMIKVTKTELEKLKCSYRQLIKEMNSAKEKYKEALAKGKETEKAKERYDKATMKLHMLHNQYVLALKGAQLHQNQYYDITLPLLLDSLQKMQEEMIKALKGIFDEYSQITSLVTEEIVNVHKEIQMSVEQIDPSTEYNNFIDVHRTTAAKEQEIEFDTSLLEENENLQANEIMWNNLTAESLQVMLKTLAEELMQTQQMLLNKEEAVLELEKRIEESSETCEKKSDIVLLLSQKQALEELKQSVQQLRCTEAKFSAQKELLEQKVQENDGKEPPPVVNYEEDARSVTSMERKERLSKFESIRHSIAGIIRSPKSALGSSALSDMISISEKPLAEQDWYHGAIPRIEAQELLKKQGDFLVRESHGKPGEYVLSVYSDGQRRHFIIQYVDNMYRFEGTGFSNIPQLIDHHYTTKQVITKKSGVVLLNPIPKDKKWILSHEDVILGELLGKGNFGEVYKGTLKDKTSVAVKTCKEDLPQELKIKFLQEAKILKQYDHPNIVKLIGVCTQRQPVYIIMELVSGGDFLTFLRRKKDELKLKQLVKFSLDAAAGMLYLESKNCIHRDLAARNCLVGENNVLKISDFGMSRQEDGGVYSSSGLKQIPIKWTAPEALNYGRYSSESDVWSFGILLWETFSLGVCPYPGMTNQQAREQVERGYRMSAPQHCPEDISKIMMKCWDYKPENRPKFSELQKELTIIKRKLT
Chain of Receptor tyrosine-protein kinase erbB-4 (Homo sapiens) (Q15303 whole entry): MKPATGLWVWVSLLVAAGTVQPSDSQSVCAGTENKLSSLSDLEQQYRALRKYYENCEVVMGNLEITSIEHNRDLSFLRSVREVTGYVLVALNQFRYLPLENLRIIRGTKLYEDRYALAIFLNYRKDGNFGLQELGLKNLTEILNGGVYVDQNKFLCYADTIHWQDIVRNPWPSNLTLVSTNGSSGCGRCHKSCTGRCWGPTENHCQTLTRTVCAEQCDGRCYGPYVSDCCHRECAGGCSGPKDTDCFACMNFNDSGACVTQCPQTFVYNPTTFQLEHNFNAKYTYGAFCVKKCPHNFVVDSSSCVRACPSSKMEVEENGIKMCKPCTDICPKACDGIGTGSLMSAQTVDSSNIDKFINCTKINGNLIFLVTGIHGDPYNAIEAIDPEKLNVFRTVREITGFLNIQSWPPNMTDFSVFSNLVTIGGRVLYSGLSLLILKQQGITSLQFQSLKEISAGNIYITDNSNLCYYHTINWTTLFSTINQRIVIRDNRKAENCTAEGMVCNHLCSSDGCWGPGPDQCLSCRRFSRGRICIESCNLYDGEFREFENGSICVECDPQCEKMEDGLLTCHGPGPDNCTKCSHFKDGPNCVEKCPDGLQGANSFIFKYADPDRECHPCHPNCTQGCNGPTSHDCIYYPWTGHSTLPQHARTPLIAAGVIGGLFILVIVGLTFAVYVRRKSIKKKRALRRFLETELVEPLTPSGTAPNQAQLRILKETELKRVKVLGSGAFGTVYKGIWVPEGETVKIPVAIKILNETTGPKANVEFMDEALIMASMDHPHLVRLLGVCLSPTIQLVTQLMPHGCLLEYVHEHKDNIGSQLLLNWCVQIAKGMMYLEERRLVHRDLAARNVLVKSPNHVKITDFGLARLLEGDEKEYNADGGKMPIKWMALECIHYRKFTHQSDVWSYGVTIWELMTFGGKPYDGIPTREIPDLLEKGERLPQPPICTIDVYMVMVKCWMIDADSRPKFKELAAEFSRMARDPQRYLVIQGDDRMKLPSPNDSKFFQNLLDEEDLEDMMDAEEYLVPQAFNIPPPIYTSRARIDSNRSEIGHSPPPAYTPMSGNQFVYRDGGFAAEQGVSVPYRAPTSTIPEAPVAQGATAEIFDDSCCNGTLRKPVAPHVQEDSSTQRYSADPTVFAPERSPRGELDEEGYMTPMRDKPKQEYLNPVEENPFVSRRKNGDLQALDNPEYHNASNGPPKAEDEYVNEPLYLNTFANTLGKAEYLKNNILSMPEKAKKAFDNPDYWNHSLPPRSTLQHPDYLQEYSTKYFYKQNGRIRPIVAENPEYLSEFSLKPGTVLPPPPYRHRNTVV
Chain of Receptor tyrosine-protein kinase erbB-2 (Homo sapiens) (P04626 whole entry): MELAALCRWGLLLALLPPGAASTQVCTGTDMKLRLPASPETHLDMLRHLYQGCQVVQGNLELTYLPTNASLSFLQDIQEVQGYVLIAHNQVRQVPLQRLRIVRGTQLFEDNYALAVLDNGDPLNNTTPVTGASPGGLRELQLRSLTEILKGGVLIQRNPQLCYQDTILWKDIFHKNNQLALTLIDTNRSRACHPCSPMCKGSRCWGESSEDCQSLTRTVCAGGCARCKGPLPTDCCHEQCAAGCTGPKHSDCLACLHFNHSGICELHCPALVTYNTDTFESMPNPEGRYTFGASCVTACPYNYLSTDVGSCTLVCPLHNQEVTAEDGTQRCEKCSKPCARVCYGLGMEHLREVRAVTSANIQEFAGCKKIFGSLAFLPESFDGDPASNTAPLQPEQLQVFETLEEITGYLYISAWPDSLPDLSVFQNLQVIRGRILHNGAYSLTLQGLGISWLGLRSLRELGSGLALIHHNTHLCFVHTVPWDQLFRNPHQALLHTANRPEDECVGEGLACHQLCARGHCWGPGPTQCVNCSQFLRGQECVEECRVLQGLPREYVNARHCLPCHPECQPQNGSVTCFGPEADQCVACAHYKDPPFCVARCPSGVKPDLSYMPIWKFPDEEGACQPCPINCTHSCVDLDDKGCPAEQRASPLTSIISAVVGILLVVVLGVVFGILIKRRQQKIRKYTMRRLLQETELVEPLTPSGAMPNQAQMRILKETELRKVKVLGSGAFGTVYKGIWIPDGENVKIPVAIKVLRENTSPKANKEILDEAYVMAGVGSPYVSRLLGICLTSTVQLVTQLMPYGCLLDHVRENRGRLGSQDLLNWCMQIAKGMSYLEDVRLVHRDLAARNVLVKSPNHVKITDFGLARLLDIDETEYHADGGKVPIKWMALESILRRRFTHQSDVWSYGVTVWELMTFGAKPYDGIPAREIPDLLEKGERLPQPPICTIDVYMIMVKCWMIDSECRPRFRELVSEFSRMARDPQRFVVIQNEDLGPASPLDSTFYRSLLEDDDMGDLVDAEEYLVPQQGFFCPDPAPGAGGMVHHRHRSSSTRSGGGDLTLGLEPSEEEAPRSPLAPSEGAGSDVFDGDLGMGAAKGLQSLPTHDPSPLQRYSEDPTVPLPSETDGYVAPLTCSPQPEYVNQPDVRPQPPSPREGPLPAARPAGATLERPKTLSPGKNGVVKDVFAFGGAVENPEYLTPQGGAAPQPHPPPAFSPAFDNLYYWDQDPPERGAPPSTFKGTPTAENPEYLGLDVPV

The inhibition is the relative decrease from the control value, in per cent. In the case of `COC(=O)Nc1nc2ccc(Oc3ccc(NC(=O)Nc4cc(C(F)(F)F)ccc4F)cc3)cc2s1`, the inhibition in [1] was 83.7%; in [2] it was 16.8%; in assay [3] it was 36.6%; in [4], 29.6%; in [5] it was 73%; in [6], -0.44%. For the same molecule, the inhibition in [7] is -0.72%; in assay [8], 3.56%; in assay [9], 3.36%; in assay [10] it was 3.43%.
Regarding `FC(F)(F)CNc1nccc(-c2cnn3ncccc23)n1`, the inhibition in assay [1] worked out at 4.55%; in [2], 4.36%; in assay [3], 3.96%; in assay [4] it was 0.32%; in assay [5], 1.93%; in assay [6] it was 4.52%. Besides, the inhibition in assay [7] was determined as 3.89%; in assay [8], 13.2%; in assay [9], 14%; in assay [10], 1.02%.
Take `O=C(O[C@H]1CN[C@H](C#Cc2cc3ncnc(Nc4ccc(OCc5cccc(F)c5)c(Cl)c4)c3s2)C1)N1CCOCC1`: the inhibition in [1] came out at 6.81%; in assay [2], 5.55%; in assay [3], 5.83%; in assay [4] it was 0.52%; in assay [5], 1.52%; in assay [6] it was 6.98%. Besides, the inhibition in assay [7] worked out at 52.8%; in assay [8], 82.2%; in assay [9], 85.3%; in assay [10], 5.92%.
As for `CC(C)c1ccc(-c2cc(-c3c[nH]nc3-c3ccccn3)ccn2)cc1`, the inhibition is 5.4% in assay [1]; 3.79% in [2]; 1.74% in assay [3]; 0.47% in assay [4]; 2.78% in [5]; 0.79% in assay [6]. Also, the inhibition was -1.43% in assay [7], 4.41% in [8], 6.32% in [9] and 2.22% in [10].
Take `Cc1ccc(-c2cc3c(NC(=O)C4CC4)ncnc3o2)cc1`: the inhibition in assay [1] stood at 36.6%; in assay [2], 5.13%; in assay [3] it was 1.62%; in assay [4] it was 3.05%; in assay [5], 12.9%; in assay [6], 0.91%. Besides, the inhibition was -0.45% in assay [7], 9.66% in assay [8], 11.1% in [9] and 8.51% in assay [10].
As to `CN1CCC(C(=O)Nc2n[nH]c3nc(-c4ccc(O)cc4)c(Br)cc23)CC1`, the inhibition is 8.11% and 8.66% in [1]; 1.14% and 1.43% in [2]; 1.83% and 4.59% in assay [3]; -1.77% and 1.07% in assay [4]; -1.46% and 4.54% in [5]; 6.86% and 3.66% in [6]. The inhibition was 7.03% and 4.93% in [7]; 6.26% and 5.04% in assay [8]; 8.49% and 8.92% in assay [9]; 4.47% and -1.58% in assay [10].
With `CNC(=O)c1ncccc1Nc1nc(Nc2cc3c(cc2OC)CCCN3C(=O)CN(C)C)nc2[nH]ccc12`, the inhibition in [1] is 9.33%; in [2] it was 4.77%; in [3], -0.74%; in [4], 1.64%; in assay [5], 2.22%; in assay [6], 3.4%. Moreover, the inhibition was determined as 3.24% in assay [7], 10.7% in [8], 20.2% in [9] and 71.3% in assay [10].
For the molecule `Cn1c(-c2nonc2N)nc2cnccc21`, the inhibition in assay [1] is 3.92%; in [2], 3.54%; in assay [3] it was 4.62%; in assay [4], 2.84%; in assay [5] it was 2%; in assay [6], 4.78%. Further, the inhibition in [7] stood at 3.42%; in assay [8], 14.9%; in assay [9], 17.3%; in [10] it was 3.92%.
In the case of `Nc1nonc1-c1nc2cnccc2n1C1CC1`, the inhibition in [1] is 14.2% and 3.79%; in [2], 5.08% and 1.12%; in assay [3], 6.13% and -2.08%; in assay [4] it was 2.51% and -2.43%; in assay [5] it was 1.45% and -3.41%; in assay [6], 1.64% and 0.4%. The inhibition is -1.67% and -0.01% in [7]; 1.55% and 2.22% in assay [8]; 6.98% and 0.35% in assay [9]; 2% and 1.26% in assay [10].

The values above are taken from ChEMBL document CHEMBL1961873, “Compounds: GSK PKIS; Assays: Nanosyn kinase panel” (2012).
